A word on the AC50: it is the concentration giving half of the maximal activity seen.

Several values for one entry are separate records, joined by “and”; a condition that tells them apart may be missing. Equal values may be shown once. Screen size: about 16,000 compounds; about 2,600 (16%) were called active. Inconclusive results (about 20%) are left out. Not all results are given here. Values without a mark were called inactive. Calls come from the whole dose curve; as a rule, active = well fitted curve in the direction sought with a large enough effect; inconclusive = small, poorly fitted or top-dose-only effect, or effect the other way; inactive = no such curve, though single readings can be large or run the other way.
% is set by controls: 0 for no effect and ±100 for the full control effect.

The target in the assay is Cytochrome P450 2D6 (Homo sapiens) (UniProt P10635). The assay is described as follows: Cytochrome panel assay with activity outcomes. As to conditions: recombinant CYP, pro-luciferin dealkylation, luminescence, p450-cyp2d6; series mostly up to 57.1 µM; activity, negative = inhibition: at the top concentration.
Cytochrome P450 2D6 (Homo sapiens), sequence (P10635 whole entry, looked up): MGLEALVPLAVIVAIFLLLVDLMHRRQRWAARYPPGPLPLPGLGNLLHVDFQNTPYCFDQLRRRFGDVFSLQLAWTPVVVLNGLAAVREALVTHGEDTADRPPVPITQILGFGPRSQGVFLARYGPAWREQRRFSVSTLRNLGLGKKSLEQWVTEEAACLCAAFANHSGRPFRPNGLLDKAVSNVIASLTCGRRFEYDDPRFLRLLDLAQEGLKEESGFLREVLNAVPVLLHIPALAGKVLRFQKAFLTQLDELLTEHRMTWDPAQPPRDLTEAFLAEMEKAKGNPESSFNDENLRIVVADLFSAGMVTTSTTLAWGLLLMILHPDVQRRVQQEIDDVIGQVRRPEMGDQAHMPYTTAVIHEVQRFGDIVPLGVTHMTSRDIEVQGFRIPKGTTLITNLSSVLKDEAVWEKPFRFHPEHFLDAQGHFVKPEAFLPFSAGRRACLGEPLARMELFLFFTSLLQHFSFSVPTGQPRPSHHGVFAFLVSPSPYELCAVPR
Regarding `CCN1C(=O)[C@H]2[C@H]3[C@H](O)[C@H](O)C/C(=N/OC[C@@H](O)COCc4ccco4)[C@@H]3CC[C@@H]2C1=O`, the activity, negative = inhibition was 19.4% [at 11.4 µM] and 13.7% [at 11.4 µM].
For `O=C(/C=C/c1cccc([N+](=O)[O-])c1)NCCN1CCOCC1`, the “activity, negative = inhibition” value is -0.0015%.
For `Cc1ccsc1/C=N/Nc1nc(Cl)c(Cl)cc1Cl`, the “activity, negative = inhibition” value was -15.6%.
With `C=CCn1c(SCc2ccccc2)nc2scc(-c3ccc(C)o3)c2c1=O`, the “activity, negative = inhibition” value is -9.49%.
On to `CCOC(=O)CCCNC(=O)CCCNC(=O)C(c1ccccc1)c1ccccc1`, for which the AC50 was 0.891 µM (active).
Turning to `O=C(NC1CCCCC1)C12CC3CC(C1)CC(n1cncn1)(C3)C2`, the AC50 is 11.2 µM (active).
For `COc1ccc(OC(=O)c2ccncc2)cc1`, the “activity, negative = inhibition” value was -16.3%.
Same read-out and setting: the same measure for `Cc1ccc(OCC(=O)NC2=NCCS2)cc1`: -3.18%; for `CCCNS(=O)(=O)c1ccc(OCC(=O)OC)cc1`: 11.6%.
For the molecule `COCCN1C(=O)C(=O)/C(=C(/O)c2cccc(OC)c2)C1c1ccc(C)o1` (configuration not stated), the “activity, negative = inhibition” value is 5.43%.
For the molecule `C=CCn1c(SCC(=O)N2CCc3ccccc3C2)nc2ccccc2c1=O`, the half-maximal activity concentration (AC50) is 15.8 µM (active).
For `C[C@@H](C(=O)NCc1cccc2ccccc12)[C@H]1C[C@]1(C)[C@H](NC(=O)OCc1ccccc1)c1ccccc1`, the “activity, negative = inhibition” value is -9.78%.
In the case of `COC(=O)N1CCC2(CCN(C(=O)Nc3cccc(F)c3)CC2)CC1`, the AC50 was 10 µM (active).
Regarding `CN(CCc1ccc(Cl)c(Cl)c1)C[C@@H](O)COc1ccc(NS(C)(=O)=O)cc1`, the AC50 is 25.1 µM (active).
`COc1cccc(Nc2ncc3nc(-c4ccccc4)c(=O)n(Cc4cccs4)c3n2)c1`: the “activity, negative = inhibition” value was 11.2%.
As for `Cn1nnnc1SCc1ccc(C(=O)Nc2ccc(Br)cc2)cc1`, the “activity, negative = inhibition” value was -9.28%.
For the molecule `C[C@@H](C(=O)Nc1ccc2ccccc2c1)[C@H]1C[C@]1(C)[C@H](NP(=O)(c1ccccc1)c1ccccc1)c1ccccc1`, the AC50 is 0.794 µM (active).
For the molecule `CC(=O)Nc1ccc(Sc2ncccc2C(=O)Nc2ccc(F)cc2)cn1`, the “activity, negative = inhibition” value was 2.14%.
On the same count and under the same terms, in the case of `CCOC(=O)c1sc(NC(C)=O)nc1-c1ccccc1` it was -5.02%.
`CN(C)S(=O)(=O)c1ccc(C(=O)Nc2ccc(CN3CCCC3)cc2)cc1`: the AC50 was 2.51 µM (active).
On to `N#C/C(=C\c1ccc(N2CCCC2)c([N+](=O)[O-])c1)c1nc2ccccc2[nH]1`, for which the AC50 is 0.631 µM (active).
On to `FC(F)(F)c1ccccc1-n1ccnc1`, for which the “activity, negative = inhibition” value is -10.7%.
Same read-out and setting: the same measure for `CCCC1C(=O)N(c2ccccc2)C1c1ccccc1` (configuration not stated): 3.57%; for `Cn1cc(/C=N/n2cnc3scc(-c4ccccc4)c3c2=O)c2ccccc21`: -8.18%; for `COc1ccc(/C=N/NC(=O)CCc2ccccc2)cc1O`: -15.1%.
For the molecule `O=C1CN2CCN(CC2)CC(=O)Nc2ccc(cc2)S(=O)(=O)c2ccc(cc2)NC(=O)CN2CCN(CC2)CC(=O)Nc2ccc(cc2)S(=O)(=O)c2ccc(cc2)N1`, the “activity, negative = inhibition” value was 0.0037% [at 11.4 µM].
With `CCOC(=O)c1cccc(NC(=O)COc2ccc([N+](=O)[O-])cc2)c1`, the AC50 was 1.41 µM (active).
With `COc1ccccc1COC(=O)Nc1c(C)nn(C)c1Cl`, the “activity, negative = inhibition” value is 13.3%.
Take `CN1CCN(NC(=O)CN2C(=O)/C(=C/c3c(Cl)cccc3Cl)SC2=S)CC1`: the “activity, negative = inhibition” value was -9.02%.
Consider `CCC/C=C(\CCC)C(NS(=O)(=O)c1ccc(C(F)(F)F)cc1)c1ccc(C(=O)OC)cc1` (configuration not stated), for which the “activity, negative = inhibition” value is 2.44%.
Consider `CCOC(=O)C1=C(O)C(Nc2nccs2)(C(F)(F)F)N=C1C` (configuration not stated), for which the “activity, negative = inhibition” value is -6.02%.
As to `CC(C)OCCCn1c(=S)[nH]c2ncccc2c1=O`, the “activity, negative = inhibition” value was -7.67%.
The same measure, in the same setting: the same measure for `Cn1cc(-c2nc3cnc(Oc4ccccc4)nc3n(CCC#N)c2=O)c2ccccc21`: 2.05%; for `O=C(CSc1nc(-c2ccccc2)cs1)N1CCc2ccccc21`: -2.29%; for `O=C(Nc1ccccc1C(=O)O)c1ccc2ccccc2n1`: 18.1%.
In the case of `O=C(NCC1CCC(C(=O)O)CC1)OCc1ccccc1` (configuration not stated), the “activity, negative = inhibition” value is -12.9%.
With `CCn1c(-c2ccccc2Cl)nn(CC(=O)Nc2ccc(OC)cc2)c1=S`, the “activity, negative = inhibition” value is -2.11%.

The record behind these values is PubChem BioAssay AID1851 (National Center for Advancing Translational Sciences (NCATS), 2009).
